Data taken from the supplement of paper PMC6555819.

Tests used:
Test in all cases: PBM binding z-score (relative to random genomic background probes); higher = stronger binding; sequences stand for … in GC…GCGATTGACAGCGTAGAATGAAGG
[1] = tested on: PPARg:RXRa DBDmut IVT, anti-RXR (DBD mutation: RXRa K156A/R161A, NR concentration 270 nM, RXRa partner concentration 90 nM)
Procedure, shortened: (§1)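 Scanned fluorescence from custom Agilent 4×180K protein-binding microarrays was regression-normalized. Binding z-scores use random background probes as reference. Ligand-free nuclear receptor dimers were incubated on the arrays for 1 h and detected with antibodies against each partner (one per run).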

[2] = tested on: PPARg:RXRa IVT, anti-PPARg (NR concentration 270 nM, RXRa partner concentration 90 nM)
Procedure, shortened: as §1

[3] = tested on: PPARg DBDmut:RXRa IVT, anti-PPARg (DBD mutation: PPARg1 K132A/R137A, NR concentration 270 nM, RXRa partner concentration 90 nM)
Procedure, shortened: as §1

[4] = tested on: PPARg DBDmut IVT, anti-PPARg (DBD mutation: PPARg1 K132A/R137A, NR concentration 270 nM)
Procedure, shortened: as §1

[5] = tested on: PPARg homodimer (NR concentration 180 nM)
Procedure, shortened: as §1

[6] = tested on: PXR:RXRa (NR concentration 270 nM, RXRa partner concentration 90 nM)
Procedure, shortened: as §1

[7] = tested on: PXR homodimer (NR concentration 270 nM)
Procedure, shortened: as §1

[8] = tested on: RARa:RXR (NR concentration 270 nM, RXRa partner concentration 90 nM)
Procedure, shortened: as §1

[9] = tested on: RARa homodimer (NR concentration 270 nM)
Procedure, shortened: as §1

[10] = tested on: RARb:RXRa (NR concentration 270 nM, RXRa partner concentration 90 nM)
Procedure, shortened: as §1

[11] = tested on: RARb homodimer (NR concentration 270 nM)
Procedure, shortened: as §1

[12] = tested on: RARg:RXRa (NR concentration 270 nM, RXRa partner concentration 90 nM)
Procedure, shortened: as §1

[13] = tested on: RARg homodimer (NR concentration 270 nM)
Procedure, shortened: as §1

[14] = tested on: RXRa DBDmut IVT, anti-RXR (DBD mutation: RXRa K156A/R161A, NR concentration 90 nM)
Procedure, shortened: as §1

[15] = tested on: RXRa homodimer (NR concentration 180 nM)
Procedure, shortened: as §1

[16] = tested on: THRa:RXRa (NR concentration 90 nM, RXRa partner concentration 90 nM)
Procedure, shortened: as §1

[17] = tested on: THRa homodimer (NR concentration 90 nM)
Procedure, shortened: as §1

[18] = tested on: VDR homodimer (NR concentration 270 nM)
Procedure, shortened: as §1

| Sequence | PBM binding z-score [1] | PBM binding z-score [2] | PBM binding z-score [3] | PBM binding z-score [4] | PBM binding z-score [5] | PBM binding z-score [6] | PBM binding z-score [7] | PBM binding z-score [8] | PBM binding z-score [9] | PBM binding z-score [10] | PBM binding z-score [11] | PBM binding z-score [12] | PBM binding z-score [13] | PBM binding z-score [14] | PBM binding z-score [15] | PBM binding z-score [16] | PBM binding z-score [17] | PBM binding z-score [18] |
| --- | --- | --- | --- | --- | --- | --- | --- | --- | --- | --- | --- | --- | --- | --- | --- | --- | --- | --- |
| CGACCAAGGTGAACAAGGTCGTTGATTACTATTC | 1.95 | 2.6 | -0.104 | -0.33 | 0.615 | 2.45 | 1.03 | 1.99 | 0.125 | 2.22 | 2.12 | 1.92 | 1.56 | 0.907 | 2.13 | 3.35 | 1.68 | 1.82 |
| CCTACTGGGACAAAAAGGTCATTGATGCCGATAA | 4 | 4.26 | 0.444 | -0.273 | 3.86 | 4.85 | 4.14 | 5.36 | 1.97 | 3.94 | 4.37 | 4.68 | 4.48 | 1.21 | 5.22 | 3.31 | 0.878 | 3.69 |
| CGTCCAAGGTCAATGCTAGGTCAGTGTAAGCATT | 3.19 | 3.97 | 0.641 | -0.396 | 6.64 | 4.83 | 2.1 | 5.95 | 1.32 | 5.13 | 5.02 | 7.55 | 7 | 3.74 | 5.35 | 4.48 | 2.75 | 3.52 |
| ACTATAAGTTGAGACGAGGGCAACCGATAGGTTG | 0.251 | 0.388 | 0.373 | -0.377 | 0.181 | 3.22 | 0.715 | 1.53 | 0.18 | 1.53 | 1.57 | 1.19 | 1.21 | 0.723 | 0.925 | 3.73 | 0.194 | 1.39 |
| TCTCGGAGGACACGAAAGGTCGGAGCTCGACATC | 1.24 | 0.486 | -0.405 | -0.523 | 0.582 | 1.38 | -0.652 | 1.61 | -0.809 | 2.56 | 2.87 | 2.45 | 2.91 | 1.02 | 1.66 | 2.7 | 0.464 | 0.287 |
| CAAACTAGGTAAAGAGGTCAAAGTCCGCTTCCCG | 6.78 | 6.91 | 3.48 | 1.44 | 5.18 | 5.5 | 2.02 | 6.1 | 1.43 | 3.95 | 4.1 | 5.02 | 4 | 2.13 | 5.62 | 3.75 | 1.47 | 4.05 |
| CGTCCAAGATCAAAGGTCAGTGAAGAGATGACGG | 0.235 | 2.39 | 0.493 | -0.0647 | 3.36 | 3.67 | 0.13 | 5.06 | 1.29 | 4.37 | 4.44 | 4.65 | 4.54 | 0.609 | 5.07 | 2.59 | 0.239 | 1.07 |
| CCTAGCAAGCCAATCTGGGTCACTCAAGGCTTGA | 3.85 | 4.86 | -0.252 | -0.0798 | 0.973 | 0.841 | -0.371 | 1.69 | -0.371 | 0.92 | 1.9 | 0.58 | 0.537 | -0.0119 | 0.781 | 2.99 | 0.441 | 0.0159 |
| CCTACTGGGCCACGAAAGGTCATTTATTCAGTGA | 5.5 | 5.64 | -0.2 | -0.0827 | 2.68 | 5.07 | 2.29 | 4.64 | 1.05 | 3.78 | 4.32 | 4.41 | 4.2 | 0.751 | 4.96 | 3.5 | 0.944 | 2.76 |
| CGTCCAAGGCCAGAGAGGTCAGTGAATGCCGAGT | 0.239 | 0.381 | -0.198 | -1.31 | 0.821 | 3.1 | 3.64 | 2.39 | -0.0907 | 3.41 | 4.2 | 3.05 | 4.27 | 1.06 | 2.22 | 2.77 | 0.817 | 2.55 |
| GCAGAGAGGTGAAACGCAGGTAACTCAGGGTGGC | 2.17 | 1.97 | -0.463 | -1.39 | -0.0516 | 0.34 | -0.544 | 1.48 | -0.435 | 1.88 | 1.31 | 2.59 | 1.21 | 0.025 | 1.79 | 2.37 | 0.0883 | -0.369 |
| ATCTCTAGGTAAGGATAGTTCAGTGAATGCAAAT | 1.23 | 1.1 | 0.846 | 0.942 | 0.983 | 0.619 | 0.997 | 0.17 | 1.04 | 0.741 | 1.05 | 0.45 | 0.907 | 0.233 | -0.127 | 1.21 | 0.86 | 0.73 |
| CCTTACGGGTCGAGGTTATAGCACGGGTGGTACG | -0.517 | 0.508 | -0.109 | -1.51 | 1.53 | 1.11 | 0.209 | 1.61 | -0.219 | 1.97 | 1.42 | 1.78 | 1.16 | -0.662 | 2.5 | 1.84 | 0.377 | 0.977 |
| ATCTCTAGGTAAGACTCGGTTCAGTGAAGAACGC | 2.07 | 1.14 | 0.784 | 0.701 | 0.702 | 0.669 | 1.18 | 0.0867 | 1.5 | 0.192 | 0.578 | 0.12 | 0.211 | 0.708 | 0.162 | 0.549 | 0.875 | 2.06 |
| CCGACTGGGGTAAGGTTACCATAACGCACAGCCA | 1.25 | 2.26 | -0.489 | -1.25 | 0.783 | 0.899 | -0.126 | 1.55 | 0.484 | 1.3 | 1.12 | 0.907 | 0.859 | -0.0386 | 1.55 | 2.36 | 1.47 | 0.414 |
| CAAACTAGGTCAAGGTCACAGTCGGTTTGTGCCA | 8.39 | 8.56 | 6.22 | 2.94 | 5.11 | 5.3 | 1.75 | 5.94 | 1.99 | 5.17 | 5.15 | 6.22 | 6.99 | 2.66 | 5.94 | 4.67 | 4.75 | 4.27 |
